The supplement of paper PMC12494721
Counter-ions that a name gives are not always drawn.

Experiments:
Details in all cases: 20 µM; incubation time: 27 h, anaerobic, 37 °C;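 for the amine columns active = adjusted P below 0.05 in both replicates with a change the same way and a mean fold change under 0.8 or over 1.25; inactive = the rest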
[1] = test system: Clostridium sporogenes DSM 1664; test: growth (OD595) fold change vs plate DMSO controls (fold change (ratio)); higher = more growth
Summary of the method: (§1)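 Each value is the mean of 2 biological replicates, and fold changes above 1.5 were set to NA. The underlying readings were taken at 595 nm from shaken anaerobic mGAM cultures in 96-well plates after 27 h at 37 °C. They were blank-subtracted, corrected for compound background using 20 µM compound solutions in water, and converted to OD with a calibration factor of 5. Growth is the fold change relative to the median of the plate DMSO controls.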

Escherichia coli IAI1 [2] = test: as above
Summary of the method: as §1

[3] = test system: Klebsiella aerogenes DSM 30053; test: as above
Summary of the method: as §1

[4] = test system: Ruminococcus gnavus DSM 108212; test: as above
Summary of the method: as §1

[5] = test system: Klebsiella aerogenes DSM 30053; test: fold change of Histamine concentration vs plate DMSO controls (fold change (ratio)); higher = more amine produced, active = hit call of the paper (significant change in both replicates, either direction)
Summary of the method: (§2)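 Using LC–triple-quadrupole MS with dynamic MRM, amines were quantified against external calibration curves and corrected for drift within each batch. Samples were whole anaerobic mGAM cultures of four gut strains, grown 27 h at 37 °C from OD 0.1 before 1:1 dilution, extracted with cold acetonitrile/methanol containing 0.1% formic acid and centrifuged. Compounds were present at 20 µM final (sweeteners at 50 µM final). The numbers are fold changes versus plate DMSO controls, each the mean of 2 biological replicates.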

[6] = test system: Clostridium sporogenes DSM 1664; test: fold change of Tryptamine concentration vs plate DMSO controls (fold change (ratio)); higher = more amine produced, active = hit call of the paper (significant change in both replicates, either direction)
Summary of the method: as §2

[7] = test system: Ruminococcus gnavus DSM 108212; test: as above
Summary of the method: as §2

Escherichia coli IAI1 [8] = test: fold change of Putrescine concentration vs plate DMSO controls (fold change (ratio)); higher = more amine produced, active = hit call of the paper (significant change in both replicates, either direction)
Summary of the method: as §2

[9] = test system: Klebsiella aerogenes DSM 30053; test: as above
Summary of the method: as §2

Escherichia coli IAI1 [10] = test: fold change of Cadaverine concentration vs plate DMSO controls (fold change (ratio)); higher = more amine produced, active = hit call of the paper (significant change in both replicates, either direction)
Summary of the method: as §2

[11] = test system: Klebsiella aerogenes DSM 30053; test: as above
Summary of the method: as §2

[12] = test system: Ruminococcus gnavus DSM 108212; test: fold change of 2-Phenylethylamine concentration vs plate DMSO controls (fold change (ratio)); higher = more amine produced, active = hit call of the paper (significant change in both replicates, either direction)
Summary of the method: as §2

SMILES | growth [1] | growth (Escherichia coli IAI1 [2]) | growth [3] | growth [4] | fold change of Histamine concentration [5] | fold change of Tryptamine concentration [6] | fold change of Tryptamine concentration [7] | fold change of Putrescine concentration (Escherichia coli IAI1 [8]) | fold change of Putrescine concentration [9] | fold change of Cadaverine concentration (Escherichia coli IAI1 [10]) | fold change of Cadaverine concentration [11] | fold change of 2-Phenylethylamine concentration [12]
CC1=NNC(=O)N(/N=C/c2cccnc2)C1 | 1.04 | 0.951 | 0.97 | 1.03 | 1.03 (inactive) | 1.02 (inactive) | 1.01 (inactive) | 0.906 (inactive) | 0.945 (inactive) | 1.08 (inactive) | 0.99 (inactive) | 1.02 (inactive)
NC(=O)OCCCc1ccccc1 [Phenprobamate] | 0.892 | 0.995 | 0.992 | 0.943 | 0.97 (inactive) | 0.987 (inactive) | 0.96 (inactive) | 1.34 (inactive) | 0.99 (inactive) | 0.952 (inactive) | 0.984 (inactive) | 0.943 (inactive)
C=CC[C@]1(O)CC[C@H]2[C@@H]3CCC4=CC(=O)CCC4=C3C=C[C@@]21C [Altrenogest] | 0.998 | 0.987 | 1.05 | 0.827 | 0.926 (inactive) | 1.02 (inactive) | 1 (inactive) | 1.09 (inactive) | 1.01 (inactive) | 1.42 (inactive) | 1.01 (inactive) | 0.978 (inactive)
CC1(C)CON(Cc2ccccc2Cl)C1=O | 0.972 | 0.994 | 0.994 | 0.976 | 1.02 (inactive) | 1.02 (inactive) | 1.01 (inactive) | 1.01 (inactive) | 1 (inactive) | 1.02 (inactive) | 0.986 (inactive) | 0.993 (inactive)
O=C(O)CNCP(=O)(O)O | 0.851 | 1.02 | 0.976 | 0.965 | 1.03 (inactive) | 0.931 (inactive) | 0.98 (inactive) | 0.961 (inactive) | 1.02 (inactive) | 0.991 (inactive) | 1.03 (inactive) | 0.966 (inactive)
CNC(=O)c1cc(Cl)cc(C)c1NC(=O)c1cc(Br)nn1-c1ncccc1Cl | 0.896 | 1.11 | 1.06 | 1.17 | 0.901 (inactive) | 0.953 (inactive) | 0.997 (inactive) | 1.02 (inactive) | 0.982 (inactive) | 0.964 (inactive) | 0.999 (inactive) | 1.01 (inactive)
CCCCCC[C@H]1C(=O)O[C@H](C)[C@H](NC(=O)c2cccc(NC=O)c2O)C(=O)O[C@@H](C)[C@@H]1OC(=O)CC(C)C [Antimycin A] | 1.09 | 1.03 | 1.02 | 1.15 | 0.994 (inactive) | 0.974 (inactive) | 1.04 (inactive) | 0.99 (inactive) | 0.98 (inactive) | 1.03 (inactive) | 1.01 (inactive) | 0.975 (inactive)
CC(=O)OC1CN2CCC1CC2 (stereo unspecified) [Aceclidine hydrochloride] | 1.15 | 1.09 | 1.01 | 1.13 | 0.864 (inactive) | 1.02 (inactive) | 1.03 (inactive) | 1.02 (inactive) | 0.959 (inactive) | 0.951 (inactive) | 1.02 (inactive) | 1.01 (inactive)
Cc1cccc2sc3nncn3c12 | 0.977 | 1 | 0.981 | 1 | 0.973 (inactive) | 0.982 (inactive) | 0.98 (inactive) | 0.99 (inactive) | 0.997 (inactive) | 1.03 (inactive) | 0.995 (inactive) | 0.992 (inactive)
CC1(C)[C@H](C(=O)O[C@H](C#N)c2cccc(Oc3ccccc3)c2)[C@@H]1C=C(Br)Br | 1.12 | 0.981 | 0.998 | 1.02 | 1.02 (inactive) | 0.958 (inactive) | 0.967 (inactive) | 0.983 (inactive) | 1.01 (inactive) | 0.989 (inactive) | 1 (inactive) | 0.915 (inactive)
NCCCNCCSP(=O)(O)O [Amifostine] | 0.94 | 1 | 1.12 | 1.38 | 0.978 (inactive) | 1.01 (inactive) | 1.03 (inactive) | 1 (inactive) | 0.999 (inactive) | 1.01 (inactive) | 0.999 (inactive) | 1.01 (inactive)
C[N+]1(C)[C@@H]2CC[C@H]1C[C@@H](OC(=O)C(CO)c1ccccc1)C2 (stereo partly specified) [Methylatropine nitrate] | 0.875 | 0.835 | 0.989 | 0.97 | 0.978 (inactive) | 0.99 (inactive) | 1 (inactive) | 0.932 (inactive) | 1.02 (inactive) | 1.07 (inactive) | 1.01 (inactive) | 0.956 (inactive)
CC(=O)OCC1=C(C(=O)O)N2C(=O)[C@@H](N)[C@H]2SC1 [Cephalosporanic acid, 7-amino] | 1.05 | 1.05 | 0.979 | 0.924 | 1.07 (inactive) | 1.04 (inactive) | 0.949 (inactive) | 1.05 (inactive) | 1.01 (inactive) | 1 (inactive) | 0.985 (inactive) | 0.942 (inactive)
